These results are taken from PubChem BioAssay AID1347165 (National Center for Advancing Translational Sciences (NCATS), 2019).

The campaign covered roughly 220,000 compounds. About 5,700 (2.6%) were called active. Inconclusive results (about 18%) are left out. The sample as a whole holds a higher share of actives than the screen did. Values without a mark were called inactive. The call rests on the fitted dose curve; in most records, active means well fitted inhibition curve with a large enough effect; inconclusive means small, poorly fitted or top-dose-only effect; inactive means no such curve, though single readings can be large or run the other way.
Potency means the concentration at half of the fitted maximal effect.

The target of this test is Lysine-specific demethylase 5B (Homo sapiens) (UniProt Q9UGL1). The test is described as follows: Primary screen for KDM5B Histone Demethylases FDH-coupled qHTS. Further: nearly all actives have a fitted effect of over 70% in size. On activity change, negative = inhibition: 0% is about no effect. As to conditions: FDH-coupled NADH fluorescence (FDH is formaldehyde dehydrogenase); series mostly up to 57.7 µM; activity change, negative = inhibition: at the top concentration. The essentials: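 Here, H3K4me3 peptide (12.5 µM in substrate mix) is demethylated by KDM5BΔAP, 200 nM final, after 10 min compound exposure. Formaldehyde product is coupled through FDH (0.25 U/mL in mix) to NADH fluorescence; 30-min ΔRFU feeds dose-response curves.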
Chain of Lysine-specific demethylase 5B (Homo sapiens) (Q9UGL1 whole entry, looked up): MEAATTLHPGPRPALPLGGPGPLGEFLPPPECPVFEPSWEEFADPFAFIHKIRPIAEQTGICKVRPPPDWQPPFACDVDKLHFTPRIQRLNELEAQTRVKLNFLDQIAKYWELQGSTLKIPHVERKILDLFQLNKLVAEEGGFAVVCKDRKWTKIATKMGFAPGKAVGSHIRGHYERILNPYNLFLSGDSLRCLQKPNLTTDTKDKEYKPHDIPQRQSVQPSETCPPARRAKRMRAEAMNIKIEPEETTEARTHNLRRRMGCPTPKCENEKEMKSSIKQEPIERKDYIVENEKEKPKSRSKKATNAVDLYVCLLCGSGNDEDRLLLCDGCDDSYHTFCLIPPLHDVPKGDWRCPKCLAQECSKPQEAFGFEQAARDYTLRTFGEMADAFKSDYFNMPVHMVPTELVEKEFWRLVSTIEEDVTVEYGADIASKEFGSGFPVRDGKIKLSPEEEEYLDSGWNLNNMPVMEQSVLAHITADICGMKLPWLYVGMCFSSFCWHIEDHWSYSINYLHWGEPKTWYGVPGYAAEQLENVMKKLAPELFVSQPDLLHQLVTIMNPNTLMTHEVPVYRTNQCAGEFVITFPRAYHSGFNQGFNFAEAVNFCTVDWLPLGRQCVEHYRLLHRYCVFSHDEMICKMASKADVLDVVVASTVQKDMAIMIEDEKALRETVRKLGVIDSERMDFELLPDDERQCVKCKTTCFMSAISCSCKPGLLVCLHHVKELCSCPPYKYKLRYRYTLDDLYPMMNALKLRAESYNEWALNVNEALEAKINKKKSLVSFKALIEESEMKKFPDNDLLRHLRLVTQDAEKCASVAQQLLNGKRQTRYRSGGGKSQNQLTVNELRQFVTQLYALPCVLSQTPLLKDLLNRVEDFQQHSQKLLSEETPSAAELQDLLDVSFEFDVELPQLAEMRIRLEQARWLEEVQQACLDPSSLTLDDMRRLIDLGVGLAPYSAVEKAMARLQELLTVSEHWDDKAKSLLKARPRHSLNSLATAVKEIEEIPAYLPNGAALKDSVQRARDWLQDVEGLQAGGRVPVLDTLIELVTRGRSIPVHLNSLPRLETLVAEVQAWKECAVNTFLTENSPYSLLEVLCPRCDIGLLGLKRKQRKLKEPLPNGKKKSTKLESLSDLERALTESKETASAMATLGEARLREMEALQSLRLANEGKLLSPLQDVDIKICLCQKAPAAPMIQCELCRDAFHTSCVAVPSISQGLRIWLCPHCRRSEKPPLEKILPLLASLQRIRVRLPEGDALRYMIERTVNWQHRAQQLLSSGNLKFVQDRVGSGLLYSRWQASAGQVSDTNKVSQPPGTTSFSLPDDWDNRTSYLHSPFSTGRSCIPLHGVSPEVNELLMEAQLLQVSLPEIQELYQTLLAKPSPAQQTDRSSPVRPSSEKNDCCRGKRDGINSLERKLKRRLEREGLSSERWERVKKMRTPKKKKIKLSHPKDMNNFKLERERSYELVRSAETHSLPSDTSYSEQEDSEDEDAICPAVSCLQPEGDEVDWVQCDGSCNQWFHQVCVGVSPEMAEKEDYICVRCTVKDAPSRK
In general terms: qHTS replaces the single test concentration by a dilution series.
Take `Cc1cc(C)c(NC(=O)CN(C)Cc2coc(-c3ccccc3)n2)c(C)c1`: the “activity change, negative = inhibition” value was 1.75%.

With `O=C(O)CSCc1cccnc1`, the “activity change, negative = inhibition” value was -4.43%.

As for `COc1ccc(-c2noc([C@@H]3CCCN3C(=O)CCCc3ccccc3)n2)cc1OC`, the “activity change, negative = inhibition” value was -13.2%.

With `Fc1ccc(Nc2nc(-c3ccccc3F)no2)cc1`, the “activity change, negative = inhibition” value was 21.3%.

Consider `Clc1ccc2[nH]c3c(c2c1)CCCC3`, for which the “activity change, negative = inhibition” value is -23.8%.

In the case of `COc1nc2nc(CCc3ccccc3)n(C)c2cc1-c1cncnc1`, the “activity change, negative = inhibition” value was -15.5% [at 86.2 µM].

In the case of `Cc1[nH]c(=O)[nH]c(=O)c1CCC(=O)Nc1nc(C(C)C)cs1`, the “activity change, negative = inhibition” value was -2.21%.

Regarding `CCOc1ccccc1NC(=O)c1cnc2ccccc2n1`, the “activity change, negative = inhibition” value was 4.75%.

For `Cc1sc(NCCC(C)C)nc1-c1ccc(NS(C)(=O)=O)cc1`, the “activity change, negative = inhibition” value was -7.19%.

As to `CCCOc1ccccc1C(=O)N1CCC2(CC1)[C@H](O)C[C@@H]2OCCN`, the “activity change, negative = inhibition” value is -7.52%.

With `CN(C)Cc1cn2c(=O)n(C)cc(-c3cccc(OCc4ccccc4)c3)c2n1`, the “activity change, negative = inhibition” value was -36.6% [at 86.2 µM].

`O=C(CN1CCN(c2ccccc2)CC1)Nc1ccc(F)cc1`: the “activity change, negative = inhibition” value is 9.95%.

Regarding `COc1ncccc1Nc1ncc(-c2ccccc2)c2c1OCC2`, the “activity change, negative = inhibition” value was -642% [at 86.2 µM].

Take `COc1ccccc1CN1CC[C@@H](CO)N(C)c2ncccc2C1`: the Potency was 31.6 µM (active).

Regarding `Cc1ccc(N2CCC(NC(=O)c3ccc4[nH]ccc4c3)C2=O)cc1C` (stereo not drawn), the Potency was 31.6 µM (active).

As for `CC1CCN(c2nc3c(c(=O)n(C)c(=O)n3C)n2CC(=O)c2ccc(Br)cc2)CC1`, the “activity change, negative = inhibition” value was -2.78%.

Take `Cc1cn2nc(C(=O)Nc3cc(F)cc(F)c3)cc2c(N(C)Cc2ccccc2)n1`: the Potency is 25.1 µM (active).

As for `COc1cccc(-c2ccnc3nc(Cc4cc(F)cc(F)c4)nn23)c1`, the Potency is 25.1 µM (active).

Regarding `Fc1ccc(N2CCCN(CC3[C@H]4CNC[C@@H]34)CC2)cc1` (stereo partly drawn), the “activity change, negative = inhibition” value was -4.22%.

`Cn1cnnc1-c1cccc(NC(=O)c2ccc3c(c2)OCO3)c1`: the “activity change, negative = inhibition” value is 7.22%.

As for `CC(C)(C)c1ccc(OCC(=O)N2CCC(c3nc4ccccc4s3)CC2)cc1`, the “activity change, negative = inhibition” value is 10.7% [at 11.5 µM].

Take `Cc1ccc(-n2nnnc2C2(Nc3ccccc3)CCCC2)cc1`: the “activity change, negative = inhibition” value is 14.5%.

Take `Cn1cccc1CN1CCn2c(nn(-c3cccc(Cl)c3)c2=O)C1`: the Potency is 63.1 µM (active).

On to `N#Cc1ccc(CCC(=O)Nc2ccc3ccccc3n2)cc1`, for which the “activity change, negative = inhibition” value was -9.01%.

As to `CSc1ccc(CNC(=O)c2cc3c(s2)CCCC3)cc1`, the “activity change, negative = inhibition” value is -23.3%.

Consider `CN(CC(=O)N1CCCC1)c1nc(-c2cccs2)nc2ccccc12`, for which the “activity change, negative = inhibition” value is 4.38%.

With `COc1ccccc1-c1cn(C)c(=O)n2cc(COc3ccc(C(=O)O)cc3)nc12`, the “activity change, negative = inhibition” value was 3.44% [at 86.2 µM].

With `CSc1ccc(CN(C)S(=O)(=O)c2ccc3c(c2)OCCCO3)cc1`, the “activity change, negative = inhibition” value was -4.45%.

Regarding `O=C(O)CC1(CC(=O)NC2CCN(Cc3ccccc3)CC2)CCCC1`, the “activity change, negative = inhibition” value was 25.1%.

On to `N#Cc1cc2c(nc1N1CCN(C3CCCC3)C(CCO)C1)CCCC2` (stereo not drawn), for which the Potency is 28.2 µM (active).

For the compound `O=C(Nc1ccc(SC2CCCC2)cc1)C1CCCC1`, the “activity change, negative = inhibition” value was -1.52%.

Take `CCc1cc(CC)n(-c2nc3c(c(=O)n(C)c(=O)n3C)n2C)n1`: the “activity change, negative = inhibition” value was 15.4%.

Take `O=C(c1nc(-c2cccnc2)c2cnccn12)N1CCN(c2ncccn2)CC1`: the “activity change, negative = inhibition” value is -2790%.

On to `Cc1ccccc1C(=O)NCc1c[nH]c2ncccc12`, for which the “activity change, negative = inhibition” value was -7.61% [at 86.2 µM].

For the compound `Cc1nc(CCNc2nccc(-c3cccnc3)n2)nc2c1CCCC2`, the Potency is 28.2 µM (active).

For the compound `CNc1ccc(OC2CCN(C(=O)NCCc3ccccc3)CC2)nc1`, the Potency was 28.2 µM (active).

With `COc1ccc(NC(=O)CSCc2ccc(F)cc2Cl)cc1`, the “activity change, negative = inhibition” value is 2.87%.

With `NC(=O)Cn1ccc2cc(OCC3CCN(C(=O)C4CCCC4)CC3)cnc21`, the Potency was 35.5 µM (active).

Take `O=C(COc1ccc(Cl)cc1)Nc1ccc2oc(-c3ccc(F)cc3)nc2c1`: the “activity change, negative = inhibition” value is -13.3%.

Consider `COc1cccc(N(CC(=O)NC2CCCC2)C(=O)Cn2nnc(-c3ccc(C)o3)n2)c1`, for which the “activity change, negative = inhibition” value is 8.14%.

Consider `O=C(c1nc(-c2ccsc2)c2cnccn12)N1CCCC1`, for which the Potency is 35.5 µM (active).

For the compound `CCCS(=O)(=O)N1CCC2(CC1)C(OC)C(=O)N2CC1CC1` (stereo not drawn), the “activity change, negative = inhibition” value was 23.4%.

As to `CC(=O)c1ccc(NC(=O)N2CCc3c(nc(-c4ccc(F)cc4)[nH]c3=O)C2)cc1`, the Potency is 25.1 µM (active).

For the compound `COc1ccc2[nH]c(C(=O)N[C@@H]3CN(S(C)(=O)=O)C[C@H]3CN(C)C)cc2c1`, the Potency was 28.2 µM (active).

On to `O=C(NCc1ccc(Cl)cc1)c1cc(-c2ccc[nH]2)n[nH]1`, for which the “activity change, negative = inhibition” value is -9.79%.

Take `O=C(Nc1ccc(CC23CC4CC(CC(C4)C2)C3)cc1)c1ccc(Cl)cc1Cl`: the “activity change, negative = inhibition” value is 12.4%.

Consider `O=C1NCCN(Cc2ccccc2)C1CC(=O)N1CCN(c2ccccc2)CC1` (stereo not drawn), for which the Potency was 20 µM (active).

For the compound `COc1ccc2c(COC(=O)c3cc4ccccc4cc3O)cc(=O)oc2c1`, the “activity change, negative = inhibition” value is -21.8%.

Take `COc1cccc(CC(=O)NCCc2noc(-c3cccnc3)n2)c1`: the “activity change, negative = inhibition” value is 12.9%.

For the compound `CCc1noc(-c2cn(C3CCN(C(=O)c4ccc(Cl)cc4)C3)nn2)n1` (stereo not drawn), the “activity change, negative = inhibition” value is 1.84%.

With `O=C(NCc1nnc2n1C(C(=O)NC1CC1)CC2)c1ccncc1` (stereo not drawn), the “activity change, negative = inhibition” value was 1.09% [at 149 µM].

For `O=C(CCc1ncc(-c2ccc(F)cc2F)o1)Nc1ccccc1`, the “activity change, negative = inhibition” value is 6.26%.

As for `COc1ccc(NC(=O)c2c(Cl)cccc2Cl)cc1`, the “activity change, negative = inhibition” value was 25.3%.
